About 83,000 compounds went through this panel and 20% of them were active in at least one assay; those are over-represented in the sample as a whole.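 Cell lines were cultured in 96-well plates, exposed to a single compound concentration, and assessed for percent growth 48 hours later.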 A number with no mark means an inactive call. The source made the active and inactive calls. How the source made its calls: active means growth percent below 10; inactive means the rest.

Some test systems named below: NCI-H23 lung; NCI-H226 lung; NCI-H322M lung; HOP-62 NSCLC; HOP-92 NSCLC; NCI-H522 lung; A549/ATCC NSCLC; 786-0 renal; COLO 205 colon.
What all share (test): NCI-60 one-dose screen, 48 h (100 = growth as untreated, 0 = no growth, -100 = all killed)
Holding throughout (details): 10 µM unless noted

Consider `O=C1C=CC(Nc2ccccc2[N+](=O)[O-])C1Nc1ccccc1[N+](=O)[O-]` (stereo not drawn), for which the growth is 6.85% (active) with NCI-H23 lung; -41.7% (active) with NCI-H226 lung; 79.1% with NCI-H322M lung; 90.9% in the assay on HOP-62 NSCLC; -56.5% (active) in the assay on HOP-92 NSCLC; -90.1% (active) in the assay on NCI-H522 lung. For the same molecule, the growth is 92.2% in the assay on A549/ATCC NSCLC, -76.7% (active) in the assay on 786-0 renal and -79.2% (active) in the assay with COLO 205 colon.

In the case of `CCC(=O)OCc1cccc(OC)c1`, the growth in the assay with NCI-H23 lung was 107%; with NCI-H226 lung it was 97.9%; with NCI-H322M lung, 108%; with HOP-62 NSCLC, 87.9%; in the assay with HOP-92 NSCLC, 76.4%; with NCI-H522 lung, 94.5%. The growth with A549/ATCC NSCLC was 113%; in the assay with 786-0 renal it was 102%; in the assay on COLO 205 colon, 111%.

Turning to `C/C(=C(/c1ccc(O)cc1)c1ccc(OCCN2CCCC2)cc1)c1ccccc1`, the growth in the assay on NCI-H23 lung was 68.1%; in the assay with NCI-H226 lung it was 82.9%; in the assay on NCI-H322M lung it was 75.8%; in the assay with HOP-62 NSCLC, 70.3%; in the assay on HOP-92 NSCLC it was 30%; in the assay with NCI-H522 lung, 49.8%. Besides, the growth was 48.7% in the assay with A549/ATCC NSCLC, 57.1% in the assay on 786-0 renal and -56.4% (active) in the assay with COLO 205 colon.

In the case of `Nc1cc2nc3ccccc3sc-2cc1=O`, the growth was 50% in the assay with NCI-H23 lung; 84.4% in the assay on NCI-H226 lung; 93.8% in the assay with NCI-H322M lung; 63.9% with HOP-62 NSCLC; 101% with HOP-92 NSCLC; 66% in the assay on NCI-H522 lung. The values for the growth in the assay with A549/ATCC NSCLC, in the assay on 786-0 renal and in the assay on COLO 205 colon were 27.3%, 97.7% and 104%, respectively.

On to `COc1ccc(-c2nc(Nc3cc(C)[nH]n3)c3ccccc3n2)cc1`, for which the growth was 60.2% with NCI-H23 lung; 41.2% in the assay on NCI-H226 lung; 78.1% with NCI-H322M lung; 43.2% in the assay with HOP-62 NSCLC; 3.24% (active) in the assay with HOP-92 NSCLC; 8.31% (active) in the assay with NCI-H522 lung. For the same molecule, the results for the growth with A549/ATCC NSCLC, in the assay with 786-0 renal and with COLO 205 colon were 23.9%, 50% and 3.04% (active), respectively.

As for `ClC1=C2NC=NC2n2c(nnc2-c2ccc(Cl)cc2)N1` (stereo not drawn), the growth in the assay on NCI-H23 lung was 107%; in the assay with NCI-H226 lung it was 96.2%; in the assay on NCI-H322M lung it was 110%; with HOP-62 NSCLC it was 98.7%; in the assay with HOP-92 NSCLC it was 109%; in the assay with NCI-H522 lung, 73.2%. Further, the results for the growth in the assay with A549/ATCC NSCLC, in the assay with 786-0 renal and in the assay with COLO 205 colon were 81.4%, 97.2% and 89.8%, respectively.

Regarding `COc1cc(/C=N\NC(=O)CN2CCN(c3cc4c(cc3F)c(=O)c(C(=O)N/N=C/c3ccc(O)c(OC)c3)cn4C3CC3)CC2)ccc1O`, the growth was 53.7% in the assay on NCI-H23 lung; 70.5% in the assay with NCI-H226 lung; 31.7% in the assay with NCI-H322M lung; 73.1% with HOP-62 NSCLC; 70.9% with HOP-92 NSCLC; 18.9% with NCI-H522 lung. The growth is 66.9% in the assay on A549/ATCC NSCLC, 92.4% in the assay with 786-0 renal and -9.77% (active) in the assay with COLO 205 colon.

As to `COc1ccc(-c2cc(-c3ccc(N(C)C)cc3)nc(NC(=O)c3ccncc3)n2)cc1`, the growth with NCI-H23 lung is 91.8%; in the assay on NCI-H226 lung, 82.6%; in the assay on NCI-H322M lung, 87.8%; with HOP-62 NSCLC it was 103%; in the assay with HOP-92 NSCLC it was 62.8%; with NCI-H522 lung it was 90.7%. Moreover, the figures for the growth with A549/ATCC NSCLC, with 786-0 renal and with COLO 205 colon were 93.7%, 97.1% and 111%, respectively.

`COc1cccc(-c2cn3c(ccc4ccccc43)n2)c1`: the growth is 49.8% with NCI-H23 lung; 43.9% in the assay with NCI-H226 lung; 56.4% in the assay with NCI-H322M lung; 25.8% with HOP-62 NSCLC; 64.2% in the assay on HOP-92 NSCLC; 15.9% in the assay on NCI-H522 lung. The growth in the assay on A549/ATCC NSCLC is 55%; with 786-0 renal it was 44.4%; in the assay with COLO 205 colon, 11.4%.

On to `Cc1ccc2cnc(N)c(C#Cc3cncc(C(=O)Nc4ccc(CN5CCN(C)CC5)c(C(F)(F)F)c4)c3)c2c1`, for which the growth in the assay with NCI-H23 lung is -63.8% (active); in the assay with NCI-H226 lung, -75.8% (active); in the assay on NCI-H322M lung it was -97.2% (active); in the assay on HOP-62 NSCLC, -85.2% (active); in the assay on HOP-92 NSCLC, -80.9% (active); in the assay with NCI-H522 lung it was -71% (active). For the same molecule, the results for the growth with A549/ATCC NSCLC, in the assay on 786-0 renal and with COLO 205 colon were -79.4% (active), -79.6% (active) and -70.3% (active), respectively.

Consider `CC(C)(C)n1cc(-c2ccnc(NCCNS(=O)(=O)c3ccccc3)c2)c(-c2cccc(O)c2)n1`, for which the growth is 70.3% in the assay on NCI-H23 lung; 60.4% with NCI-H226 lung; 78.1% with NCI-H322M lung; 82.5% in the assay with HOP-62 NSCLC; 77.8% in the assay with HOP-92 NSCLC; 57.7% in the assay on NCI-H522 lung. For the same molecule, the figures for the growth in the assay on A549/ATCC NSCLC, with 786-0 renal and in the assay with COLO 205 colon were 47.1%, 18.5% and 6.61% (active), respectively.

`COc1ccc(CCN2CC=Cn3c2nc2ccccc2c3=O)cc1`: the growth in the assay on NCI-H23 lung is 25%; in the assay on NCI-H226 lung, 11.7%; in the assay on NCI-H322M lung, 47.3%; in the assay with HOP-62 NSCLC, 39.9%; with HOP-92 NSCLC, 28.1%; in the assay with NCI-H522 lung, 4.09% (active). For the same molecule, the results for the growth in the assay with A549/ATCC NSCLC and in the assay on COLO 205 colon were 24.1% and -43.2% (active), respectively.

For `CNCCCn1c2c(c3ccc([N+](=O)[O-])cc3c1=O)C(=O)c1cc(OC)cnc1-2`, the growth with NCI-H23 lung is -55.4% (active); with NCI-H226 lung it was -81.5% (active); in the assay on NCI-H322M lung it was -5.51% (active); in the assay with HOP-62 NSCLC it was -33.4% (active); in the assay with HOP-92 NSCLC, -7.43% (active); in the assay with NCI-H522 lung, -29% (active). The growth in the assay on A549/ATCC NSCLC was -82% (active); in the assay with 786-0 renal it was -78.5% (active); in the assay on COLO 205 colon it was -13.2% (active).

For the molecule `C/C(=C(/c1ccc(O)cc1)c1ccc(OCCN(C)C)cc1)c1ccccc1`, the growth in the assay with NCI-H23 lung is 81.9%; in the assay with NCI-H226 lung, 89.4%; in the assay with NCI-H322M lung, 77%; with HOP-62 NSCLC, 79.8%; with HOP-92 NSCLC, 54.9%; in the assay with NCI-H522 lung, 71.8%. In addition, the growth with A549/ATCC NSCLC is 72.4%; in the assay on 786-0 renal it was 89.5%; with COLO 205 colon it was 63.8%.

With `O=C1c2cc3c(cc2-c2c1c1cc(Cl)c(Cl)cc1c(=O)n2C[C@H](O)CO)OCO3`, the growth is -55.7% (active) with NCI-H23 lung; -62% (active) in the assay on NCI-H226 lung; -16% (active) in the assay on NCI-H322M lung; -54.3% (active) in the assay with HOP-62 NSCLC; -31.9% (active) with HOP-92 NSCLC; -29% (active) with NCI-H522 lung. Also, the growth with A549/ATCC NSCLC is -47.3% (active); in the assay on 786-0 renal it was -44.3% (active); in the assay on COLO 205 colon it was -39.4% (active).

For the molecule `C=C(C[n+]1ccccc1)[C@@H]1CC[C@]2(C(=O)OC)CC[C@]3(C)[C@H](CC[C@@H]4[C@@]5(C)CC[C@H](O)C(C)(C)[C@@H]5CC[C@]43C)[C@@H]12`, the growth in the assay on NCI-H23 lung was 97.4%; in the assay with NCI-H226 lung, 89.5%; in the assay with NCI-H322M lung, 101%; in the assay on HOP-62 NSCLC it was 93.5%; with HOP-92 NSCLC it was 82.9%; with NCI-H522 lung, 78%. Besides, the growth in the assay with A549/ATCC NSCLC was 105%; in the assay on 786-0 renal it was 102%; in the assay with COLO 205 colon, 102%.

In the case of `COc1ccccc1-c1ccc2c(N)c(C(=O)c3ccc4c(c3)OCO4)sc2n1`, the growth in the assay on NCI-H23 lung is 82.1%; in the assay with NCI-H226 lung, 96.7%; in the assay on NCI-H322M lung, 94.7%; with HOP-62 NSCLC, 73.3%; with HOP-92 NSCLC, 67.8%; with NCI-H522 lung, 18.6%. Also, the growth is 46.1% with A549/ATCC NSCLC, 86% with 786-0 renal and 89.1% in the assay on COLO 205 colon.

Take `CCN(CC)c1ccc(/C=C/C2=[N+](C)c3ccccc3C2(C)C)cc1`: the growth with NCI-H23 lung was 18.6%; in the assay on NCI-H226 lung, 9.04% (active); with NCI-H322M lung, 27.2%; with HOP-62 NSCLC, 13.8%; in the assay on HOP-92 NSCLC, -10.7% (active); with NCI-H522 lung, 5.08% (active). Also, the growth in the assay on A549/ATCC NSCLC is 14.4%; with 786-0 renal, 8.12% (active); with COLO 205 colon, 4.92% (active).

Regarding `C[C@@H]1CCC2=C(CCC[C@]2(C)C(=O)O)[C@@]1(C)CCc1ccoc1`, the growth in the assay with NCI-H23 lung is 99.4%; in the assay on NCI-H226 lung, 85.7%; in the assay on NCI-H322M lung, 93.4%; in the assay with HOP-62 NSCLC it was 96.5%; in the assay on HOP-92 NSCLC, 85.1%; with NCI-H522 lung it was 77%. Further, the growth with A549/ATCC NSCLC is 75.8%; in the assay on 786-0 renal, 112%; in the assay on COLO 205 colon, 112%.

Take `C=C1CC[C@@H]2[C@](C)(COC(C)=O)[C@H](OC(C)=O)CC[C@@]2(C)[C@@H]1CC(NCc1ccc(F)cc1)C1=CCOC1=O` (stereo partly drawn): the growth with NCI-H23 lung was 57.9%; in the assay with NCI-H226 lung, 40.1%; in the assay on NCI-H322M lung it was 72.5%; with HOP-62 NSCLC, 78.7%; with HOP-92 NSCLC, 18.8%; with NCI-H522 lung, 20.9%. Also, the growth in the assay on A549/ATCC NSCLC is 57.9%; in the assay with 786-0 renal, 86.8%; with COLO 205 colon, 42.2%.

With `O=C1CC(c2nc3ccccc3s2)CN1C1CCCCC1` (stereo not drawn), the growth is 90.4% in the assay on NCI-H23 lung; 94.6% with NCI-H226 lung; 91.2% in the assay with NCI-H322M lung; 93.2% in the assay on HOP-62 NSCLC; 84.9% in the assay with HOP-92 NSCLC; 92.7% in the assay with NCI-H522 lung. Also, the growth with A549/ATCC NSCLC was 98.9%; with 786-0 renal, 109%; with COLO 205 colon it was 101%.

The values are drawn from PubChem BioAssay (NCI).
